Platelet DG rel = inhibitors of platelet dense granule secretion, primary screen, cell-based, MLPCN, human platelets; 0.22% of 300,000 active; inhibition, %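 (compounds screened at 7.5 µM in platelet-rich plasma)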; human platelet-rich plasma, SFLLRN dense granule ATP release, luminescence; AID 1663, 2009;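 active = mean replicate score, as percent of positive control, at or above 50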
SKN-1 inh = suppressors of acrylamide-induced Pgst-4::GFP reporter in worms, primary screen, SKN-1 inhibitor project, whole organism, uHTS, GFP/RFP fluorescence ratio, strain VP596; C. elegans VP596 Pgst-4::GFP/RFP ratio, 24 h; inhibition, % at 21.8 µM; 0.49% of 360,000 active; AID 624304, 2012;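 active = interference check ratio from 0.5 to 1.5 plus GFP to RFP signal ratio inhibition reaching or exceeding a fixed threshold, cut at about 30% in these data, passing the limit was not always enough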
VLA-4 inh = inhibition in human VLA-4 binding assay, primary screen, VLA-4 allosteric modulator project, MLPCN library, flow cytometry, VLA-4 expressing cells; ligand binding flow cytometry; inhibition, % (about 7 µM as worked out from the volumes in the protocol); Integrin alpha-4 (Homo sapiens), P13612; 0.2% of 330,000 active; in the data active = inhibition above about 50%
ABCB6 inh MLPCN = ABCB6 transporter inhibitors, primary screen, K562-ABCB6 cells, flow cytometry, MLPCN library. ATP-binding cassette sub-family B member 6 (Homo sapiens), Q9NP58. K562-ABCB6 porphyrin accumulation, 1 h; active compounds read low. fluorescence ratio to DMSO, % at 10 µM. 0.19% of 360,000 active;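 active = fluorescence ratio to DMSO below 75%, the collection mean minus 3 SD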;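 also: signal is porphyrin accumulated inside mitochondria; lower ratio means ABCB6 inhibition with less porphyrin fluorescence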
Target sequence (Q9NP58 whole entry, looked up): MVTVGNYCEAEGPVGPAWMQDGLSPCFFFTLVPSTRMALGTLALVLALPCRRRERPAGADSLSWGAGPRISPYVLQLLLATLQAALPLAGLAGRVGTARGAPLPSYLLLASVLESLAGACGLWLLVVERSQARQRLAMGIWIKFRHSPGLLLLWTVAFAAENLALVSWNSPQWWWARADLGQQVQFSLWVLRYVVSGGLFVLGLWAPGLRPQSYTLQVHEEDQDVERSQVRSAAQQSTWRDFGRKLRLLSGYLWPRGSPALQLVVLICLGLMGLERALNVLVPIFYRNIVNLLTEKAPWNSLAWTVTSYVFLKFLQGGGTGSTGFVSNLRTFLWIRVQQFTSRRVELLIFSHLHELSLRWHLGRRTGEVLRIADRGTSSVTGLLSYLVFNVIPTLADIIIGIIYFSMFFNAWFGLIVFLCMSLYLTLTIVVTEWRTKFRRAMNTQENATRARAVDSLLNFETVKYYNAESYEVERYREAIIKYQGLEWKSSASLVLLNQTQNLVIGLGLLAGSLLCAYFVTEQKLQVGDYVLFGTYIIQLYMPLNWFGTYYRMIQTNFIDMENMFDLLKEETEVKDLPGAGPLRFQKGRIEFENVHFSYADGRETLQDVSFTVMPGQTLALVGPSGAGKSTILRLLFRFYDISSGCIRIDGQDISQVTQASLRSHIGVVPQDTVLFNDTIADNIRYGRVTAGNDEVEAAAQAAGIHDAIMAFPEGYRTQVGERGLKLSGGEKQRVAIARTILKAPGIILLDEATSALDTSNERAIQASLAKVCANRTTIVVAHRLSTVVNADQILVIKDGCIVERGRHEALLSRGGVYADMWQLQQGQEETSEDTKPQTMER
Yeast superoxide = reduction of superoxide in aged yeast, primary screen, HTS; S. cerevisiae aged cells, superoxide DHE fluorescence; active compounds read low; AID 2690, 2010; 0.18% of 330,000 active; superoxide response (% of plate mean), % at 10 µM;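 active = superoxide response under a set limit, about three screen SD below normal, cut at about 65% in these data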;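 also: yeast aged for seven days with compound at 30 °C before DHE staining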
VLA-4 allo CP = retest of VLA-4 allosteric modulators, confirmation, cell-based, cherry-picked plates, U937, HUTS-21 LIBS antibody; shares compounds with VLA-4 inh; U937 cells, HUTS-21 LIBS mAb binding, flow cytometry; LDV ligand present at threefold Kd; inhibition, % at 6.7 µM; 2% of 1,300 active; AID 2813, 2010; in the data active = inhibition above about 40%
Each line names hits and unclear results; the compound was inactive in the other large screens (follow-up assays come after a bar, where shown). Most compounds without a hit are left out; they make up all but 1.2% or so of the library.

CC(C)n1nnnc1C1c2ccccc2C(=O)N1Cc1ccccc1 (stereo unspecified)	none (no result: Platelet DG rel, VLA-4 inh, Yeast superoxide)
CCOC(=O)CCc1c(C)nc2cc(-c3ccc(Cl)cc3)[nH]n2c1=O	none
Cc1cc(=O)oc2c3c(cc(OCC(=O)N[C@@H](Cc4ccccc4)C(=O)O)c12)OC(C)(C)CC3	VLA-4 inh 50 | VLA-4 allo CP inactive
Cc1ccc(S(=O)(=O)N2[C@@H](c3ccc(C(C)C)cc3)C(C(=O)O)=C[C@H]2C(C)(C)C)cc1	none (no result: Platelet DG rel) | VLA-4 allo CP inactive
CC(=O)Nc1ccc(NC(=O)c2ccc(-c3ccnn3C)c3ccoc23)cc1	none (no result: Platelet DG rel, VLA-4 inh, Yeast superoxide)
CCOC(=O)N1CCN(S(=O)(=O)c2cc(-c3nn4c(C)nnc4c4ccccc34)ccc2C)CC1	none | VLA-4 allo CP inactive
Cc1cc(=O)oc2c3c(cc(OCC(=O)NC(Cc4ccc(Cl)cc4)C(=O)O)c12)OC(C)(C)CC3 (stereo unspecified)	none | VLA-4 allo CP inactive
CCO[C@H]1OC(C(=O)N2CCN(Cc3ccccc3)CC2)=C[C@@H](C2CCCCC2)[C@@H]1CCCO	VLA-4 inh 53.3 | VLA-4 allo CP inactive
COc1ccc(CN(C)C[C@@H]2OCc3cnnn3CCCC(=O)N([C@@H](C)CO)C[C@H]2C)cc1	none (no result: Platelet DG rel, VLA-4 inh, Yeast superoxide)
CC(=O)Nc1ccc(NC(=S)NC(=O)c2cc3ccccc3o2)cc1	none
CCOC(=O)CSc1nc(C)[nH]c1[N+](=O)[O-]	none | VLA-4 allo CP inactive
O=C(c1cccc(NC2=NC3CS(=O)(=O)CC3S2)c1)N1CCN(c2cccc(Cl)c2)CC1 (stereo unspecified)	none | VLA-4 allo CP inactive
CC(C)Cn1c(N)c(C(=O)CSc2nnc(-c3ccco3)n2C)c(=O)n(C)c1=O	VLA-4 inh 53.2 (no result: Platelet DG rel) | VLA-4 allo CP inactive
CCC(=O)N1CCCC1(C)C(=O)Nc1ccc2nc(C)ccc2c1 (stereo unspecified)	none (no result: Platelet DG rel, VLA-4 inh, Yeast superoxide)
O=C(NC1CCCc2ccccc21)c1cccc(Br)c1 (stereo unspecified)	none | VLA-4 allo CP inactive
CCCCC[C@@H](C)N1C[C@H](COCc2ccccc2)Oc2cc(N3CCC[C@@H]3COC)ccc2S1(=O)=O	none (no result: Platelet DG rel, VLA-4 inh, Yeast superoxide)
Cc1ccc(C(=O)NC(=S)NCc2cccnc2)cc1C	VLA-4 inh 55 | VLA-4 allo CP inactive
CN1CCN(C2CN(Cc3cn(Cc4ccc(F)cc4)nn3)S(=O)(=O)C2)CC1 (stereo unspecified)	none (no result: Platelet DG rel, VLA-4 inh, Yeast superoxide)
CCOC(=O)CNC(=O)c1cccs1	none
Cc1ccc(S(=O)(=O)N2[C@@H](c3cccc(C)c3)C(C(=O)O)=C[C@H]2C(C)(C)C)cc1	none (no result: Platelet DG rel) | VLA-4 allo CP inactive
CCCCCCCCN1C(=O)[C@H](CC(=O)NCCCOCCCC)C[C@@]2(C(=O)OC)CC(C)(C)CC=C12	none (no result: Platelet DG rel, VLA-4 inh, ABCB6 inh MLPCN, Yeast superoxide)
Cc1ccc(NC(=O)COc2ncnc3c(Cl)cc(Cl)cc23)cc1[N+](=O)[O-]	none | VLA-4 allo CP inactive
COc1ccc([C@H]2C(C(=O)O)=C[C@@H](C(C)(C)C)N2S(=O)(=O)c2ccccc2)cc1	none (no result: Platelet DG rel) | VLA-4 allo CP inactive
Clc1ccc(-c2cc3nc(NCc4cccc(Cl)c4)ccn3n2)cc1	none (no result: Platelet DG rel, VLA-4 inh, Yeast superoxide)
Cc1nn(-c2ccccc2)c(N)c1Sc1cccc([N+](=O)[O-])c1	none
CCCSC1=NN2CCCC(=O)N=C2S1	VLA-4 inh 50 | VLA-4 allo CP inactive
COc1ccccc1-n1cnnc1SCc1csc(-c2ccccc2)n1	VLA-4 inh 95.2 (no result: Platelet DG rel) | VLA-4 allo CP inactive
CCO[C@H]1OC(C(=O)Nc2ccccc2)=C[C@@H](C)[C@@H]1CCCO	VLA-4 inh 90.5 | VLA-4 allo CP inactive
O=C(Nc1ccc2c(c1)OCCO2)c1[nH]c(C(F)(F)F)nc1-c1ccccc1	none (no result: Platelet DG rel, VLA-4 inh, Yeast superoxide)
CCC(C)c1c(O)nc(SCC(=O)N2CCOCC2)[nH]c1=O (stereo unspecified)	none
N=c1c(C(=O)NCc2ccc(F)cc2)cc2c(=O)n3ccccc3nc2n1CC1CCCO1 (stereo unspecified)	VLA-4 inh 89 | VLA-4 allo CP inactive
O=C(Nc1ccc(C2=NCCN2)cc1)c1ccc(Cl)c(C(=O)Nc2ccc(C3=NCCN3)cc2)c1	none (no result: SKN-1 inh, ABCB6 inh MLPCN) | VLA-4 allo CP inactive
O=C(/C=C/c1ccccc1)C1=C(O)C(=O)N(CCO)C1c1ccccc1[N+](=O)[O-] (stereo unspecified)	VLA-4 inh 51.3 | VLA-4 allo CP inactive
CCCNS(=O)(=O)c1ccc(CCC(=O)NCc2ccc3c(c2)OCO3)cc1	none
CSCCC(C(=O)NCc1ccccc1)n1c(C2CCN(C(C)=O)CC2)nc2ccccc21 (stereo unspecified)	none (no result: Platelet DG rel, VLA-4 inh, ABCB6 inh MLPCN, Yeast superoxide)
Cc1ccc2nc(-c3ccc(NC(=S)NC4CC(C)(C)NC(C)(C)C4)cc3)sc2c1	SKN-1 inh 84, VLA-4 inh 54 | VLA-4 allo CP inactive
O=C(Nc1ccc2c(c1)C(=O)N(c1ccccc1)C2=O)c1cccs1	VLA-4 inh 50 | VLA-4 allo CP inactive
CC(C)(C)[C@H]1C=C(C(=O)Nc2ccccc2)O[C@@H](OCCCCO)C1	none | VLA-4 allo CP inactive
CC(C)(C)c1ccc(NC(=O)CCNC(=O)c2ccco2)cc1	VLA-4 inh 49.8 | VLA-4 allo CP inactive
COc1ccc(S(=O)(=O)NC(Cc2cnc[nH]2)C(=O)O)cc1 (stereo unspecified)	none
C=CCNC(=O)Cn1c(=O)c2c(ncn2CCC(C)C)n(Cc2ccccc2)c1=O	VLA-4 inh 50 | VLA-4 allo CP inactive
Cc1ccc(-c2nn3c(C)nnc3c3ccccc23)cc1S(=O)(=O)NCCN1CCOCC1	none | VLA-4 allo CP inactive
CCOC(=O)C1(C)CCCN1C(=O)c1ccc(C(F)(F)F)nc1C (stereo unspecified)	none (no result: Platelet DG rel, VLA-4 inh, Yeast superoxide)
CS(=O)(=O)Nc1cccc(NC(=O)C2Cc3c(-c4ccco4)ccnc3O2)c1 (stereo unspecified)	none (no result: Platelet DG rel, VLA-4 inh, Yeast superoxide)
Cc1cc(C)c(S(=O)(=O)c2ccc(F)cc2C)c(Cl)n1	none | VLA-4 allo CP inactive
Cc1ccc(S(=O)(=O)NC(=O)C2(C)CCN2C(=O)c2ccc(C(F)(F)F)nc2C)cc1 (stereo unspecified)	none (no result: Platelet DG rel, VLA-4 inh, Yeast superoxide)
CCCN(CC(=O)Nc1ccccc1C)C(=O)C1CCCN(C(=O)c2ccc(Cl)cc2)C1 (stereo unspecified)	VLA-4 inh 50 (no result: Platelet DG rel) | VLA-4 allo CP inactive
COC(=O)C(Cc1cnc[nH]1)NC(=O)C1CCC(=O)N1 (stereo unspecified)	VLA-4 inh 57.9 | VLA-4 allo CP inactive
O=C(c1ccco1)N1CCCC(c2nc3c(nnn3Cc3ccccc3)c(=O)[nH]2)C1 (stereo unspecified)	none
Cc1cccc(C(=O)Nc2c(C#N)c(C)c(C)n2Cc2ccccc2)c1	none

Compound activity deposited in PubChem BioAssay by several laboratories.
